# Assay results: PubChem BioAssay (NCATS)
# Results filed as inconclusive are left out. Active and inactive are the calls of the source. The call rests on the fitted dose curve; in most records, active means well fitted inhibition curve with a large enough effect; inconclusive means small, poorly fitted or top-dose-only effect; inactive means flat fitted curve, though single readings scatter.
# Target: Calcium and integrin-binding protein 1 (Homo sapiens) (UniProt Q99828)
# Test: Primary qHTS for Identification of Calcium Integrin Binding Protein 1 (CIB1) Competitor (AID 1508620); further: top concentration of the series differs between compounds
# Conditions: CIB1-GST / FITC-alphaIIb peptide fluorescence polarization; series mostly up to 114 µM; activity change, negative = inhibition: at the top concentration
# Outline: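 Fluorescence polarization competition: GST-tagged CIB1 (1 uM final) preincubated with compound 15 min at room temperature, then FITC-labelled alphaIIb peptide (100 nM final) added. After 15 min at room temperature, polarization read at Ex 480/Em 540.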
# On the % scale 0 is the no-effect control and ±100 the full control effect.
# Calcium and integrin-binding protein 1 (Homo sapiens), sequence (Q99828 whole entry, looked up): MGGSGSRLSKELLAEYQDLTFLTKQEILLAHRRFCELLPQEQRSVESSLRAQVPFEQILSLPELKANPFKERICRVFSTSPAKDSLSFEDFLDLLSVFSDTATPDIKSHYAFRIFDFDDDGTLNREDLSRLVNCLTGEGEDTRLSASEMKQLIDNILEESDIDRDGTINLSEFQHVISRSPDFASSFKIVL
row,Structure (SMILES),"activity change, negative = inhibition"
1,CCCC(C)NC(=O)Cn1nc(-c2ccc(C)cc2)ccc1=O (centres undefined),1.66% (inactive)
2,O=C(Nc1ccc(-c2nc3ccccc3[nH]2)cc1)c1ccc2sccc2c1,2.1% (inactive)
3,O=C1c2ccccc2C(=O)N1c1ncccc1O,2.85% (inactive)
4,Cc1ccc(-c2nccc(=O)n2CC(=O)N(C)C(C)c2ccco2)cc1 (centres undefined),-1.16% (inactive)
5,O=C(Nc1cc(Cc2ccccc2)ccn1)c1ccc(-c2cccc([N+](=O)[O-])c2)o1,-0.493% (inactive)
6,Cc1cc(N[S+](=O)([O-])c2cc3c(cc2Cl)CCC(=O)N3)ccc1Br,-6.07% (inactive)
7,CCOC(=O)c1ccc(-c2ccc3ncnc(N(C)Cc4ccc(C)o4)c3c2)o1,25.1% (inactive)
8,Cc1ccc(OCCn2c(CCNCC3CCCCC3)nc3ccccc32)cc1,-15.8% (inactive)
9,Cc1ccnc(NC(=S)N2CCc3cccc(C(F)(F)F)c3C2)c1,-5.19% (inactive)
10,COc1ccccc1-c1nnc(SCC#CCOC(=O)c2ccc(F)cc2)o1,5.02% (inactive)
11,O=C(Nc1ccc(-n2cncn2)c(C(F)(F)F)c1)Nc1nnc(-c2ccncc2)s1,9.14% (inactive)
12,Nc1nnc(-c2ccc3ccccc3c2)o1,5.86% (inactive)
13,N#Cc1ccc(-c2ccc(C3Nc4ccccc4C(=O)N3O)o2)cc1 (centres undefined),-7.59% (inactive)
14,Cc1ccc2nc(NC3=NC4(CCCC4)C4=C(CCCC4=O)N3)oc2c1,-16% (inactive)
15,CC(C)(C)OC(=O)Cc1nnc(-c2cc3ccccc3[nH]2)s1,2.06% (inactive)
16,Fc1cccc(CNc2ncnc3ccc(-c4ccoc4)cc23)c1,-3.06% (inactive)
17,N#Cc1ccc(OC2=NS(=O)(=O)c3ccccc32)cc1,0.726% (inactive)
18,Cc1ccc(CSc2nnc(-c3cccc4ccccc34)o2)cc1,4.97% (inactive)
19,O=C(c1ccc2c(c1)ncn2-c1ccc(Cl)cc1)N1CCCCC1,-5.06% (inactive)
20,Cc1cc(C)nc(NC(=S)N2CCN(c3noc4ccccc34)CC2)c1,-3.73% (inactive)

row,Structure (SMILES),"activity change, negative = inhibition"
1,C=Cc1nc(Nc2cc(F)cc(F)c2)nc(NC2CCCC2)n1,9.06% (inactive)
2,Cc1cc(C)nc(NC(=S)N2CCN(c3ncnc4sccc34)CC2)c1,0.224% (inactive)
3,CC(C)c1ccccc1-c1ncc(N(C)C)c(NCc2ccc(-c3cccnc3)cc2)n1,0.002% (inactive)
4,CC(=O)Nc1sc2c(c1-c1cccc(N(C)C)c1)CCNC2,2.47% (inactive)
5,COc1cc(F)c(S(=O)(=O)N2CCCN(S(=O)(=O)c3cccc(N)c3)CC2)c(F)c1,0.481% (inactive)
6,COc1cccc(Cn2ncc3c4sc(C)cc4n(C)c3c2=O)c1,-1.53% (inactive)
7,O=Cc1nc(Nc2cc(F)cc(F)c2)nc(NC2CCCC2)n1,-15.3% (inactive)
8,N#Cc1c(-c2ccc(F)c(Br)c2)no[n+]1[O-],-14.7% (inactive)
9,Oc1cc(NCc2ccccc2)cc2cccnc12,-24.2% (inactive)
10,Cc1cc(C)nc(NC(=S)N2CCN(c3ccc4c(c3)OCO4)CC2)c1,-12.2% (inactive)
11,Cc1noc(C)c1-c1ccc2ncnc(NCc3ccc(C(F)(F)F)cc3)c2c1,1.92% (inactive)
12,CC(C)(C)c1ccc(C[C@H](C(=O)O)N2C(=O)c3ccc(C(=O)O)cc3C2=O)cc1,1.88% (inactive)
13,Cc1noc(C)c1-c1ccc2ncnc(NCc3ccc(Br)cc3)c2c1,-3.41% (inactive)
14,COc1cccc(NS(=O)(=O)c2ccc(NCc3cccc(OC)c3O)cc2)c1,-1.84% (inactive)
15,N#Cc1ccc(-c2ccc(CNc3ccc(N4CCOCC4)cc3)cn2)cc1,-9.84% (inactive)
16,CCOC(=O)c1nn(-c2ccccc2)c(=O)c2c(N)scc12,-15.2% (inactive)
17,O=C1CCc2cc(S(=O)(=O)Nc3ccc(Cl)cc3)ccc2N1,-1.62% (inactive)
18,FC(F)(F)c1cccc(N2CCN(C(=S)Nc3nccc4ccccc34)CC2)c1,1.49% (inactive)
19,COc1ccc(C2Nc3ccccc3C(=O)N2Cc2ccccc2OC)cc1COc1ccc(NC(C)=O)cc1 (centres undefined),2.01% (inactive)
